Screening data: PubChem BioAssay, several laboratories
Mtb betalactam: beta-lactam sensitization of Mtb H37Rv; M. tuberculosis H37Rv growth with meropenem, percent inhibition; inhibition, % at 25 µM; actives 0.27% (n = 330,000); call rule not given here;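 further: growth measured after seven days incubation then overnight dye step; 0% = bacteria only wells and 100% = bacteria with antibiotic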
RecA splice inh: blocks M. tuberculosis RecA intein splicing | cell-free RecA intein splicing, fluorescence | P9WHJ3 | actives 0.75% (n = 290,000) | AID 2221 | inhibition, % (no concentration beside the values); in the data active means inhibition above about 30%; inconclusive means no clear call, values can overlap the other calls;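 further: 0% = vehicle wells and 100% = reference inhibitor control wells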
GDH-TPI inh: counter-screen for M. tuberculosis FBA inhibitors: GDH-TPI coupled enzymes. inhibition, % at 4.8 µM. GDH-TPI coupled enzyme counterscreen, NADH absorbance. actives 1.2% (n = 360,000); in the data active means inhibition above about 30%;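 further: 0% = DMSO wells and 100% = wells lacking the enzyme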
Rv3671c protease: inhibits the M. tuberculosis serine protease Rv3671c | inhibition, % at 5.96 µM | actives 0.048% (n = 320,000) | AID 2606; in the data active means inhibition above about 38%;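 further: extracellular domain of Rv3671c used as enzyme; 0% = enzyme with DMSO and 100% = no enzyme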
Mtb UGM inh: inhibitors of M. tuberculosis UDP-galactopyranose mutase. AID 504406. actives 0.06% (n = 320,000). inhibition, % at 10 µM. purified UGM, fluorescence polarization probe displacement; in the data active means inhibition above about 10%, passing the limit was not always enough; inconclusive means no clear call, values can overlap the other calls
Target sequence (P9WIQ1 whole entry, looked up): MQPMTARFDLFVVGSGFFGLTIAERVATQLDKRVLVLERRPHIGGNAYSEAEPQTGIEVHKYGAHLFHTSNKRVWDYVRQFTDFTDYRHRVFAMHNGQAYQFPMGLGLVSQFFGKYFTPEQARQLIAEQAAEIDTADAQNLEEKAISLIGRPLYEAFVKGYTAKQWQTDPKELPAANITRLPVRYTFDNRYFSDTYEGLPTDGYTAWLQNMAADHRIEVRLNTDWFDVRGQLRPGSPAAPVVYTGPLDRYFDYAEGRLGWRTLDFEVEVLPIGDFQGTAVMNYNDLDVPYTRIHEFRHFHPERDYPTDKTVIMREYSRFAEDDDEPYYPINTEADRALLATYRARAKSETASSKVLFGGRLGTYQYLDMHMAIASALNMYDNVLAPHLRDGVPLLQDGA
FBA Mtb inh: inhibits M. tuberculosis FBA enzyme | AID 588726 | actives 2.3% (n = 360,000) | inhibition, % at 1 µM | P9WQA3 | purified M. tuberculosis FBA, fluorescence read-out; in the data active means inhibition above about 27%;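 further: 0% = vehicle and 100% = reference inhibitor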
The depositor's hits bear a star; i = inactive; ? = inconclusive; nt = no result given; + = active, no number. Hits are enriched below; roughly 4% of the tested compounds scored in any of these assays.

SMILES | Mtb betalactam | RecA splice inh | GDH-TPI inh | Rv3671c protease | Mtb UGM inh | FBA Mtb inh
Cc1ccc(S(=O)(=O)Oc2cccc(/C=N/Nc3ccc(C(=O)O)cc3)c2)cc1 | 16 | 1 | 31* | 7 | 0 | 3
COc1ccc(/C=C(\NC(=O)c2ccc(OC)cc2)C(=O)Nc2ccccc2C(=O)O)cc1 | 6 | -2 | 31* | -3 | -1 | -5
COC(=O)CSc1nc(N)c2c3c(sc2n1)CCCC3 | 91 | -3 | 0 | 3 | 0 | 4
CSC(=Nc1ccccc1)C(C#N)c1nc2ccccc2[nH]1 (stereo not given) | -3 | 2 | 8 | 3 | -1 | -4
Cc1ccc(Cn2c(=N)c(C(=O)NCC3CCCO3)cc3c(=O)n4ccccc4nc32)cc1 (stereo not given) | 8 | i | 4 | -4 | 1 | 162*
Cc1cc(=O)c2ccccc2s1 | 1 | 1 | 32* | -8 | 1 | -3
COc1ccc(CN2CCNC(=O)C2CC(=O)N(C)C2CCCCC2)cc1OC (stereo not given) | nt | nt | 7 | nt | nt | -3
CCN1C(=O)NC(=O)/C(=C\c2cn(CC(=O)N3CCCCC3)c3ccccc23)C1=O | 3 | -4 | 1 | -18 | 41* | 2
Cc1oc2cc3oc(=O)c(CCC(=O)NC4CC4)c(C)c3cc2c1C | 7 | 2 | 11 | -6 | 0 | 9
COC(=O)C1=CNC=C(C(=O)OC)C1c1ccc(Cl)cc1 | -3 | -22 | 6 | -6 | 0 | +
NS(=O)(=O)c1ccc(CCNC(=O)c2cccc(S(=O)(=O)N3CCCC3)c2)cc1 | 1 | nt | 3 | -1 | 2 | -1
COc1ccc(-c2cc(C)no2)cc1S(=O)(=O)Nc1ccccc1 | -6 | -3 | -2 | 0 | -2 | 139*
C=CCNC(=O)/C(=C\C=C\c1ccccc1)NC(=O)c1ccc(OCCCC)cc1 | 27 | 8 | 35* | -10 | 1 | 3
Cc1c(CCC(=O)N2CCC(C(=O)O)CC2)c(=O)oc2cc3oc4c(c3cc12)CCCC4 | -3 | nt | 1 | -7 | -3 | 8
CCOC(=O)c1ccccc1NC(=O)COC(=O)CSCC(=O)Nc1cc(C)on1 | -2 | -4 | 2 | 1 | 1 | 1
O=C(C[n+]1cccc2ccccc21)c1ccc(Cl)cc1 | 2 | 1 | 10 | -7 | 0 | 125*
O=C(/C(=C(\O)c1ccccc1)c1nc2ccccc2[nH]1)c1ccccc1 | 53 | -10 | 40* | 4 | -2 | 2
O=C(O)c1c(C(=O)O)c(-c2ccc(Br)cc2)n2c1CSC2 | 5 | -1 | -3 | -6 | -3 | 9
Cc1ccc(NC(=O)C2CCCN(S(=O)(=O)c3c(C)noc3C)C2)c(Br)c1 (stereo not given) | -3 | -2 | 8 | 5 | 3 | 3
CNc1cc(C(=O)Nc2cccc(OCc3ccccc3)c2)ncn1 | nt | nt | 12 | nt | nt | 3
N#C/C(=C\C=C\c1ccccc1)C(=O)NCc1cccnc1 | 0 | 1 | 31* | 0 | 2 | -3
CCOc1ccc(CNC(=S)N/N=C/c2ccc(OC)c(OC)c2)cc1 | 11 | -4 | 42* | -1 | nt | -2
O=C(Nc1ccc(Cl)cc1)C1CCN(C(=O)c2cccs2)CC1 | -11 | 0 | 2 | -2 | -2 | 2
Cc1ccc(/C=C(\CCC(=O)O)c2nc3ccccc3s2)cc1[N+](=O)[O-] | 6 | 11 | 34* | 3 | 1 | -3
COc1ccc(/C=C(\C#N)C(=O)Nc2cccnc2)cc1 | 2 | 0 | 32* | 7 | -2 | -2
SMILES | Mtb betalactam | RecA splice inh | GDH-TPI inh | Rv3671c protease | Mtb UGM inh | FBA Mtb inh
Cc1occc1C(=O)N/N=C/c1ccc2c(c1)OCO2 | -6 | 5 | 46* | -6 | -3 | 3
NC(=O)N\N=C/C=C/C=C/c1ccc(F)cc1 | -10 | 3 | 53* | 3 | -2 | -5
COc1ccc(-c2cc(=O)c3c(OC)c(OC)c(OC)c(OC)c3o2)cc1 | nt | nt | 51* | nt | nt | 2
Cc1cc(=O)oc2c3c(cc(OCC(=O)NCc4ccco4)c12)OC(C)(C)CC3 | -4 | 1 | 13 | 0 | -3 | +
O=C(/C=C/c1ccccc1)c1ccc2c(c1)OCO2 | 62 | 5 | 40* | 3 | 0 | -5
COc1cc(/C=N/NC(=O)c2ccc(-n3cccc3)cc2)ccc1O | 4 | -2 | 43* | 15 | 1 | -2
O=C1Nc2ccccc2C12Nc1ccccc1-c1nc3ccccc3n12 (stereo not given) | 10 | 10 | 7 | 0 | 0 | 4
Cc1ccc(CN2C(=O)C(C)Oc3ccc(C)cc32)cc1 (stereo not given) | nt | nt | 15 | nt | nt | 4
COc1ccc(N=Cc2ccc(N(CCC#N)CCC#N)cc2)cc1 | nt | nt | 49* | nt | nt | -3
